Source: PubChem BioAssay
Shown are actives, neighbours in structure and some others; about 6.1% of the full set was active somewhere.
ERG Ets-DNA blk = blocks human ERG Ets domain binding to DNA | Potency, µM (highest dose often 76.9 µM), for the others: at the top dose FP activity, negative = inhibition, usual class: inhibitors | P11308 | 370,000 compounds, 0.028% hits | fluorescence polarization, His-ERG Ets domain / labelled DNA; active = well fitted inhibition curve with a large enough effect in the polarisation, with a control signal flat; inconclusive = small, poorly fitted or top-dose-only effect, or effect the other way, or a change in a side signal; inactive = no such curve, though single readings can be large or run the other way; the % refers to the polarisation;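 note: polarization taken with two DNA probes labelled with fluorescein and Texas red; potency is the fitted concentration of half-maximal effect; % of control where 0% means no effect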
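His-tagged ERG Ets domain (1 uM in the protein solution; 300mM KCl, 50mM Tris-HCl, 1mM EDTA, 1mM DTT, pH 7.5) received compound, then a probe mix of 5 nM fluorescein-DNA and 100nM Texas-615-DNA. Fluorescence polarization was read for both dyes.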
D3 antag = antagonists of human D3 dopamine receptor; max response, negative = inhibition, %; D3R cells, DiscoveRx beta-arrestin luminescence, antagonist mode; active compounds read low; P35462; AID 652054; 360,000 compounds, 2.5% hits; in the data active = max response below about -50%; inconclusive = no clear call, values can overlap the other calls; note: % is set by controls: 0 for no effect and ±100 for the full control effect
Target sequence (P35462 whole entry, looked up): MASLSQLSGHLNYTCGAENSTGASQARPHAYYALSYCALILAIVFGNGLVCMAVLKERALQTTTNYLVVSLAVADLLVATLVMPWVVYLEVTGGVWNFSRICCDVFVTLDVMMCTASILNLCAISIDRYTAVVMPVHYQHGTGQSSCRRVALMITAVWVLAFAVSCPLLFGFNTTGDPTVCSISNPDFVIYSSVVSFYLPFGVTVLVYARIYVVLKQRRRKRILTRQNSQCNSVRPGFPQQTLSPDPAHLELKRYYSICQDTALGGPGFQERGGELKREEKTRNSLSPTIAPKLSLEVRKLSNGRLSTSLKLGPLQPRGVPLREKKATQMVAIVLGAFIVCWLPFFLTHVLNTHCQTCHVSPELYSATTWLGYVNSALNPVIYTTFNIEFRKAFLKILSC
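Cells expressing the human receptor were seeded at 1500 cells/well, incubated overnight at 37 degrees C in 5% CO2, then exposed to library compounds with dopamine controls for 90 minutes at 37 degrees C before luminescent detection.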
D1 potentiator = enhances dopamine response at the human D1 receptor; P21728; HEK293 TREx D1 cells, calcium flux, dopamine EC20 potentiation; potentiation, % at 10 µM; 360,000 compounds, 0.036% hits; in the data active = potentiation above about 30%; note: 0% is about no effect
D1 ag = agonists of human D1 dopamine receptor. HEK293 T-REx D1 cells, calcium flux, agonist mode. AID 504660. 360,000 compounds, 1% hits. activation, % at 2 µM; in the data active = activation above about 30%; note: 0% is about no effect
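Tetracycline-induced HEK293 TREx D1 cells, force-coupled to calcium signalling, were dye-loaded with a no-wash calcium kit. Compound was pin-added after a 10 s baseline. Fluorescence was read kinetically at 1 cycle/s for 180 s, with calcium rises flagged as agonism.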
D1 antag = human D1 dopamine receptor antagonism; P21728; AID 504652; HEK293 TREx D1 cells, calcium flux, dopamine EC80; active compounds read low; 360,000 compounds, 3.2% hits; activity change, negative = inhibition, % at 10 µM; in the data active = activity change below about -30%; note: % is set by controls: 0 for no effect and ±100 for the full control effect
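Using tetracycline-induced force-coupled D1 Hek293 cells and a calcium dye, signals were followed for 180 s after compound, then for 180 s after EC80 dopamine, to detect inhibitors.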
DRD3 agonist = agonists of human D3 dopamine receptor | max activation, % | D3R DiscoveRx beta-arrestin cells, luminescence, 90 min | P35462 | 410,000 compounds, 0.58% hits; in the data active = max activation above about 30%; note: 0% is about no effect
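Agonist-mode cell screen: cells plated at 1500/well and incubated overnight at 37 °C, then exposed to library compounds for 90 min at 37 °C. Detection reagent was added for 30–60 min at room temperature, and luminescence was read.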
Active calls of the source: *; ? = inconclusive; / = not tested or not shown; ! = not active in a repeat.

SMILES	ERG Ets-DNA blk	D3 antag	D1 potentiator	D1 ag	D1 antag	DRD3 agonist
CC(=O)c1ccc(NS(=O)(=O)c2cccc(C)c2)cc1	8.2%	-7.8	3.1	1.2	-25.6	4.2
Cc1c(C)n(Cc2ccccc2)c2ccc(C(=O)OCCN(C)C)cc12	9.2%	-22.9	-4.0	56.8*	-24.7	-20.8
O=C(NCc1ccco1)C1CCN(C(=O)c2ccc([N+](=O)[O-])cc2)CC1	-11.2%	-15.3	-9.1	3.0	-44.7*	-5.3
CC1=C(OC(=O)c2ccc(Br)cc2)C(C)(C)C(c2ccccc2)OC1=O (stereo unspecified)	-3.7%	-18.7	0.0	1.1	10.7	0.8
O=C(N/N=C/c1ccc(O)cc1)c1csc2ccccc12	1.9%	-11.5	-2.0	1.1	-57.1*	-2.0
O=S(=O)(c1cc(Cl)ccc1Cl)N1CC2CCCN2c2ccc(C(F)(F)F)cc21 (stereo unspecified)	-6.4%	17.1	2.1	3.8	6.8	-8.8
COc1ccc(C)cc1N=Nc1ccc(O)c2ncccc12	-7.7%	-116.6*	3.0	3.9	18.4	-20.6
O=C(O)c1ccc(N/N=C/c2ccc(OC(=O)c3cccc(Cl)c3)cc2)cc1	-0.9%	-12.4	-6.8	37.0*	-35.9*	5.6
COc1ccc2[nH]cc(S(=O)(=O)c3ccc(F)cc3)c(=O)c2c1	14.0%	0.0	/	3.8	17.6	0.6
Cc1ccc(CNC(=O)C2CC(c3ccccc3C(F)(F)F)=NO2)o1 (stereo unspecified)	11.8%	-23.5	/	/	/	1.4
COc1ccccc1Nc1ccc(C(=O)O)cc1[N+](=O)[O-]	1.9%	-58.9*	-14.7	4.0	-17.3	-16.9
Cc1ccc(/C=C2\Oc3c(ccc(O)c3CN3CCN(CCO)CC3)C2=O)cc1	10.1%	-13.9	-0.2	32.2*	-11.3	-4.9
CCC(C)(C)c1ccc(OCC(=O)Nc2ccncc2)cc1	-4.7%	13.5	-11.4	44.8*	-16.5	-1.0
S=C(c1cn(CCOc2ccccc2)c2ccccc12)N1CCCC1	-2.5%	3.5	-2.3	4.6	-1.4	-1.2
CCS(=O)(=O)c1nc(S(=O)(=O)c2ccc(Cl)cc2)c(N2CCCC2)s1	-3.9%	4.2	0.1	2.7	0.9	0.0
CCCC1=NN2C(=N)/C(=C\c3cc(C)n(Cc4ccccc4)c3C)C(=O)N=C2S1	10.1%	-7.3	1.4	149.9*	-36.7*	5.0
Cn1c(C(=O)N2CCN(Cc3ccc4c(c3)OCO4)CC2)cc2sccc21	-4.1%	-96.1*	-2.8	-0.3	-20.2	-32.0
O=C(COC(=O)CCC(=O)c1ccc(F)cc1)NC1CCCCC1	0.4%	-14.8	/	/	/	2.1
CC1(C(=O)Nc2ccc3c(c2)OCO3)CCN1C(=O)Cc1cccs1 (stereo unspecified)	/	-101.5*	/	/	/	-28.0
Nc1ccc(-c2c3ccc(=O)cc-3oc3cc(O)ccc23)cc1C(=O)O	?	-54.9*	1.1	245.4*	-1.1	-16.3
CCOC(=O)Cc1csc(NC(=O)CSc2ncnc3c2cnn3-c2ccccc2Cl)n1	-5.7%	-13.2	-5.5	11.1	-77.6*	1.8
CCOC(=O)Cn1c(=O)cc(-c2ccccc2)c2c(C)nn(C)c21	9.0%	/	-7.3	5.3	-10.1	-11.9
CCOCCN(C(=O)c1ccccc1Cl)c1cccc(C)c1C	0.6%	-10.0	-8.9	-0.4	-38.4*	-3.0
COc1ccc(N2CCN(C(CNC(=O)C(=O)NCC3CCCO3)c3ccco3)CC2)cc1 (stereo unspecified)	5.8%	-8.1	1.5	2.6	3.0	-2.9
Cc1c(CCNC(=O)c2ccc(Br)o2)sc2nc(-c3ccc(F)cc3)nn12	-5.1%	/	-2.2	1.6	/	10.3
SMILES	ERG Ets-DNA blk	D3 antag	D1 potentiator	D1 ag	D1 antag	DRD3 agonist
CCCN1C(=O)/C(=C/c2ccc(C)s2)SC1=Nc1ccc(OC)cc1	6.1%	-27.2	-0.8	4.1	0.1	-9.9
COc1ccccc1NC(=O)C1CCCN(C(=O)NCc2ccccc2)C1 (stereo unspecified)	-3.6%	-5.8	0.8	1.7	0.3	2.5
O=C(NCC1CCCO1)C1CC(c2ccc(Cl)c(Cl)c2)=NO1 (stereo unspecified)	/	-24.5	-11.2	14.7	-32.2*	0.9
COc1ccc(S(=O)(=O)Nc2ccccc2C(=O)Nc2nc(-c3ccc(F)cc3)cs2)cc1OC	5.5%	21.4	-5.5	12.8	-21.9	7.5
O=c1c2ccccc2nc2n1CC/C2=C/N1CCN(c2cccc(C(F)(F)F)c2)CC1	/	-91.0*	-3.9	9.1	-14.8	-38.3
CS(=O)(=O)NCCNc1ncc(C(F)(F)F)cc1Cl	5.3%	-4.9	-0.1	0.5	-31.8*	-1.5
O=C(NCC(c1cccnc1)N1CCN(c2ccccc2F)CC1)c1ccccc1 (stereo unspecified)	2.9%	2.8	-7.2	0.7	-31.8*	3.6
CC(C)(C)OC(=O)[C@H]1[C@H](c2ccc([N+](=O)[O-])cc2)C2(C(=O)c3ccccc3C2=O)C2c3ccccc3C=NN21 (stereo partly specified)	11.5%	-58.9*	-0.8	4.9	-8.5	-9.9
CCNC(=O)C1CCCN(Cc2ccc(C(=O)OCC)cc2)CC1 (stereo unspecified)	/	0.0	/	/	/	-8.4
COC(=O)c1ccc(NC(=O)CN2C(=O)NC3(CCC(C)CC3)C2=O)cc1 (stereo unspecified)	-13.8%	-17.4	/	/	/	2.0
CCN(CC)c1nc(NN)nc(Nc2ccc(C)c(Cl)c2)n1	-4.9%	-79.4*	/	/	/	-2.6
O=C(O)CCN(CCC(=O)O)S(=O)(=O)c1ccccc1	2.8%	-4.7	-2.4	1.7	-2.4	-0.5
O=C(NCc1ccccc1)C1Cc2c(-c3cccc(F)c3)ccnc2O1 (stereo unspecified)	/	-50.2*	/	/	/	-8.4
COc1ccc(NC(=O)CN(C)C(=O)c2cccc(NS(=O)(=O)c3ccc(Br)cc3)c2)cc1	-5.4%	17.5	-8.2	3.2	-4.9	-2.2
NCCC(=O)N1c2ccccc2Sc2ccc(Cl)cc21	0.9%	-9.8	-1.9	59.1*	1.6	-6.5
CC(C)(C)c1cc(NC(=O)CSc2nnc(N)s2)n(-c2ccccc2)n1	-2.3%	0.0	4.3	3.5	-35.3*	-8.5
N#CCCn1cc(/C=C/C(=O)O)c(-c2ccc(F)cc2)n1	6.1%	1.8	-4.3	1.3	-1.8	0.3
Cc1ccccc1C(=O)NCCN1CCC(n2c(=O)[nH]c3ccccc32)CC1	/	-109.4*	/	/	/	-11.4
CS(=O)(=O)N(Cc1ccccc1F)c1ccccc1	3.2%	?	-8.4	1.5	3.1	-1.9
O=C(O)c1ccc2c(=O)n3c(nc2c1)/C(=C/c1ccc(C(F)(F)F)cc1)CC3	-3.9%	-5.1	1.4	0.1	1.6	1.5
C[C@H](CO)N1C[C@H](C)[C@@H](CN(C)S(=O)(=O)c2cn(C)cn2)Oc2c(NS(=O)(=O)c3ccccc3)cccc2C1=O	2.7%	49.5	/	/	/	49.5*
N#CC1=C(SCC(=O)c2ccccc2)NC2=C(C(=O)CCC2)C1c1ccco1 (stereo unspecified)	5.6%	?	-10.7	13.6	-43.6*	-13.4
